# Test results taken from PubChem BioAssay AID602261 (Sanford-Burnham Center for Chemical Genomics, 2012).
# Several values for one entry are separate records, joined by “and”; a condition that tells them apart may be missing. Identical values can stand only once. About 2,400 (0.67%) of roughly 360,000 compounds were called active. Many of the other results were omitted from the sample, so actives are more common in it than they were. Unmarked numbers belong to inactive results.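 How the source made its calls: active means compounds whose normalised, plate-corrected inhibition of enzyme fluorescence in the single-dose primary screen is 50% or more; inactive means the rest.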
# Target: Fatty acid synthase (Homo sapiens) (UniProt P49327)
# Assay: FAS thioesterase domain inhibitors, primary screen, biochemical, fluorescence intensity, uHTS (AID 602261);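 further: 0% = DMSO with enzyme and 100% = substrate without enzyme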
# Details: recombinant FAS-TE, OMFH fluorogenic substrate, fluorescence endpoint; at 15 µM; stronger effect = higher value
# Chain of Fatty acid synthase (Homo sapiens) (P49327 whole entry, looked up, the tested form may be a part): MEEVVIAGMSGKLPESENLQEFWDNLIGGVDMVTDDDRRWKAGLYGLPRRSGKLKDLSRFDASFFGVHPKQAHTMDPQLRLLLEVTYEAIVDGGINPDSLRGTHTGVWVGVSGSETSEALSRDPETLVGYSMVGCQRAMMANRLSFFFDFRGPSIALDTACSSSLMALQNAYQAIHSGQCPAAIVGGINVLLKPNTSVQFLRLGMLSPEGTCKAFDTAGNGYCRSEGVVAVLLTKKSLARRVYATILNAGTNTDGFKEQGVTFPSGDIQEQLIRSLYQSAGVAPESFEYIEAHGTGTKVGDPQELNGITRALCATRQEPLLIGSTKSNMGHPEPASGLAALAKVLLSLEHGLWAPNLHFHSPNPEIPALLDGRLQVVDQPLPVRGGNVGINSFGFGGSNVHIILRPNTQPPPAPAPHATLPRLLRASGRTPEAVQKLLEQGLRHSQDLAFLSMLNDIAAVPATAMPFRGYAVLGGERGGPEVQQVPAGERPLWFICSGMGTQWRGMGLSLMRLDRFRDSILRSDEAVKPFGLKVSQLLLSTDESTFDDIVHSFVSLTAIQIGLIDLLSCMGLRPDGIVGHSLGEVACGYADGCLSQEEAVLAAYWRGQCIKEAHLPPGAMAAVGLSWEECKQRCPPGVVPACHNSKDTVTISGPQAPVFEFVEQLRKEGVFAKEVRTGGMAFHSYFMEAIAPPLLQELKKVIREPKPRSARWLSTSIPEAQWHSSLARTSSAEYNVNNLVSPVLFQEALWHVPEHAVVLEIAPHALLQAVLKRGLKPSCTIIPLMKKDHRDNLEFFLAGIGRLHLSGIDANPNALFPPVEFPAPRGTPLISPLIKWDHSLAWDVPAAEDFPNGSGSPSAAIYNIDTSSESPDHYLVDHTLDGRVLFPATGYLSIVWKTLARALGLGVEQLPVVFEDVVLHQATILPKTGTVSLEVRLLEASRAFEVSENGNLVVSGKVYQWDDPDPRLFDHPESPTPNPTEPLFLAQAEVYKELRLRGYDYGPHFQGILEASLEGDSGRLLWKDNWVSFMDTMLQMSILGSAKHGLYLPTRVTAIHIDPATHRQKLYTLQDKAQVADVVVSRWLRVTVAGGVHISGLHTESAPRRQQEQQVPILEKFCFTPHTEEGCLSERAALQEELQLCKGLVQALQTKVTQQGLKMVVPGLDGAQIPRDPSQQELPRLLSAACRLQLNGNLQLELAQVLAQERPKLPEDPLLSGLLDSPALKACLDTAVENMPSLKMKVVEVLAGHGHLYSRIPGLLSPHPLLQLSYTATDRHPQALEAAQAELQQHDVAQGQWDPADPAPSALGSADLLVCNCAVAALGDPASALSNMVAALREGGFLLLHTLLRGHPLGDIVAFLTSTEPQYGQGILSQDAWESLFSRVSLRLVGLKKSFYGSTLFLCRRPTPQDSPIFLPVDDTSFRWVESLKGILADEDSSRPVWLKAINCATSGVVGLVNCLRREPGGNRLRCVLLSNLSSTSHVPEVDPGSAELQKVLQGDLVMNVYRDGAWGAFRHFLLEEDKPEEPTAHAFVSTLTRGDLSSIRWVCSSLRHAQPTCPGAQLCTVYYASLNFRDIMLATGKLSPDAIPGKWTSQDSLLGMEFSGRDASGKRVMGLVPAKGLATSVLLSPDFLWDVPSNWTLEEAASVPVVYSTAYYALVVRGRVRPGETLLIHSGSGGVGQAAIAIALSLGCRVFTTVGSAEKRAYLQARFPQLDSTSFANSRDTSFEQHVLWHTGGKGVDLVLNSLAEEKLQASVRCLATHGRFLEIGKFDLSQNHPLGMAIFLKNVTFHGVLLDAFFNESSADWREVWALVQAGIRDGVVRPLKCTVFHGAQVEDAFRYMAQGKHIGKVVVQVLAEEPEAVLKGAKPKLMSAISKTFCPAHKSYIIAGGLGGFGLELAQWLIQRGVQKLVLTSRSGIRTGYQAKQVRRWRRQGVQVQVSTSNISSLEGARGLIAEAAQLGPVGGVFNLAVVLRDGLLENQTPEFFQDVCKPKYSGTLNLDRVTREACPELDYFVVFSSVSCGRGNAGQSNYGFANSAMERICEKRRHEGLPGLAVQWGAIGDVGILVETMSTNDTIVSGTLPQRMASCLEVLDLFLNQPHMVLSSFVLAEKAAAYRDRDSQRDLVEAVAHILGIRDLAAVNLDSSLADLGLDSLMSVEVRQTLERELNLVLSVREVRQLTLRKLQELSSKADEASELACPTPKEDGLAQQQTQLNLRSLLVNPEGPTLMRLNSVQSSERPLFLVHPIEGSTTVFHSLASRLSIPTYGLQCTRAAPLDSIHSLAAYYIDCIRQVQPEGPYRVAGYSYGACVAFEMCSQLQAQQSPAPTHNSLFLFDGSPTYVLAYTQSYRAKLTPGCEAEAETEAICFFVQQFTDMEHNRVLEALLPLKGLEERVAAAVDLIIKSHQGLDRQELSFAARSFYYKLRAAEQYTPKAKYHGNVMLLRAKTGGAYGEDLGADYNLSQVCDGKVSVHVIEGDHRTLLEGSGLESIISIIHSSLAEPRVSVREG
row,Compound,inhibition
1,CC(C)(C)OC(=O)NCCCCCNC(=O)c1[nH]cnc1C(=O)Nc1nccs1,-15.7%
2,COc1ccc([N+](=O)[O-])cc1NC(=O)COC(=O)/C=C/c1ccco1,71.2% (active)
3,CC1CCN(c2oc(-c3ccccc3F)nc2C#N)CC1,20.3%
4,CC(=O)Nc1ccc(N2C(=O)C3C4CC(=O)C(c5ccccc54)C3C2=O)cc1 (stereo not given),-10%
5,COc1cccc2c1CCC(NC(C)=O)C2=O (stereo not given),-7.2%
6,CCc1cc(CNC(=O)CC2C(=O)NCCN2Cc2ccccc2C(F)(F)F)on1 (stereo not given),-2.9%
7,Cc1ccc2c(c1)C(O)(CC(=O)c1cccc(-n3cccc3)c1)C(=O)N2 (stereo not given),2.6%
8,C#CCN(C[C@H]1[C@H](OC(=O)NC2CCCC2)[C@H](OC(=O)NC2CCCC2)C[C@H]2C(=O)N(c3ccccc3)C(=O)[C@@H]12)S(=O)(=O)c1ccc(C)cc1,69.1% (active)
9,O=C(Nc1nnc(SCc2ccccc2Cl)s1)c1cccc([N+](=O)[O-])c1,58.6% (active)
10,Cc1cc(C(=O)OCC(=O)Nc2ccccc2Cl)c(C)o1,7.5%
11,Nc1c(-c2cccc(Cl)c2)cnn1-c1cccc([N+](=O)[O-])c1,51.8% (active)
12,CC1(C)CC(=O)C(C2=NC(C)(C)Cc3ccccc32)=C(O)C1,-7%
13,CCC1CCCCN1CCCNC(=O)c1cc2c(Cl)nc3ccccc3c2s1 (stereo not given),-5.7%
14,CC(C)(C)c1ccc(/C=C/C(=O)NC2CCS(=O)(=O)C2)cc1 (stereo not given),-0.6%
15,O=C(Nc1cccc(C(F)(F)F)c1)c1ccc(N2CCNCC2)c([N+](=O)[O-])c1,-5%
16,Cc1cc(S(=O)(=O)N2CCOCC2)ccc1OCC(=O)N1CCOCC1,-2.5%
17,COCCN1C2=C(COC(C)(C)C2)C(=S)NC1c1ccccc1 (stereo not given),-8.2%
18,Cc1ccc(C)c(S(=O)(=O)Nc2cccc(-n3cnnn3)c2)c1,4.5%
19,O=C(Cc1ccccc1)NNS(=O)(=O)c1ccc([N+](=O)[O-])cc1,11.1%
20,O=C1C2N=NN(CC(=O)N3N=C(c4cccc5ccccc45)CC3c3ccccc3)C2C(=O)N1c1ccccc1 (stereo not given),84.2% (active)
21,COc1cc(C(=O)OC2CCOC2=O)c([N+](=O)[O-])cc1OC (stereo not given),-3.6%
22,COc1ccc(CNC(=O)C[C@H]2C[C@H](C(=O)N3CCOCC3)[C@@]3(CCC4CCCC4)c4[nH]c5ccc(Cl)cc5c4CCN3C2=O)cc1OC,89% (active)
23,CCN1CCN(c2sc(S(C)(=O)=O)nc2S(=O)(=O)c2ccc(Cl)cc2)CC1,-2.8%
24,Cc1nc2c(OCc3cccc(Cl)c3)cccn2c1N(C)CC1CC1,17.1%
25,CCC1OC(c2ccc([N+](=O)[O-])cc2)=Nc2ccccc21 (stereo not given),14.7%
26,Cc1ccc(C)c(Cn2nnc3c(=O)[nH]c(C(=O)Nc4ccc(F)cc4)nc32)c1,3.8%
27,C/C(=N\Nc1ccc([N+](=O)[O-])cc1)c1ccc(-n2nncc2C(C)(C)C)cc1,-16%

row,Compound,inhibition
1,Nc1ccc(N=Nc2ccccc2Cl)c(N)n1,12%
2,CCN(CC)CCNC(=O)c1ccc(NS(=O)(=O)c2ccc3c(c2)OCCO3)cc1,-4.3%
3,CC(=O)c1sc(N)nc1C,-11.2% and -7.8%
4,COc1ccc(C2CC(c3ccccc3)=NN2C(=O)c2ccc(Cl)c([N+](=O)[O-])c2)cc1 (stereo not given),65.8% (active)
5,CCCCNC(=O)CCn1c(=O)c2ccccc2n(Cc2cc(C)ccc2C)c1=O,-13.3%
6,Oc1ccccc1C1=NN(c2ccccc2)C(c2ccccc2)C1 (stereo not given),25.2%
7,CC1CN(C(=O)c2cc(COc3c(F)cccc3F)on2)CCN1C (stereo not given),-5.4%
8,O=C(NCc1ccco1)c1ccc(CS(=O)(=O)Cc2ccc(F)cc2)o1,-5.6%
9,O=C(NCCCn1ccnc1)C(=O)NCC1OCCN1S(=O)(=O)c1cc(F)ccc1F (stereo not given),-10.1%
10,Cc1ccc(C(=O)N/C(=C/C=C/c2ccccc2)C(=O)NCc2ccco2)cc1,10.2%
11,O=C(Nc1ccnn1C1CCN(C/C=C/c2ccc(F)cc2)CC1)C1CCCC1,-0.7%
12,COc1ccc(CNC(=O)CN2CCC(n3nnc4cc(F)ccc43)CC2)cc1,1.6%
13,O=C(NCc1ccc2c(c1)OCO2)c1cc([N+](=O)[O-])ccc1N1CCOCC1,51.7% (active)
14,CCCCCOC(=O)c1ccc(N2C(=O)C3C4C=CC(C4)C3C2=O)cc1 (stereo not given),83.5% (active)
15,O=C(NCCC1=CCCCC1)c1ccc(Cl)c([N+](=O)[O-])c1,59.5% (active)
16,O=C(/C=C/c1ccc([N+](=O)[O-])cc1)NCCSCc1ccco1,9.8%
17,COc1cccc(NC(=O)CN(C)C(=O)c2ccccc2CCc2ccccc2)c1,23.2%
18,CCCCc1nc2cc(C(=O)NCCc3cnn(C)c3)ccc2o1,-2.8%
19,O=S(=O)(c1ccc(Cl)cc1)c1nc(-c2ccco2)oc1N1CCCCC1,17.9%
20,O=c1ccc2c(-c3ccccc3S(=O)(=O)O)c3ccc(O)c(O)c3oc-2c1O,54.8% (active)
21,O=C(Nc1cccc([N+](=O)[O-])c1)N1CCc2ccccc2C1,52.5% (active)
22,COc1ccc(S(=O)(=O)N2CCCCC2)cc1NC(=O)c1cc([N+](=O)[O-])ccc1N1CCOCC1,86.5% (active)
23,CC(C)[C@H](NC(=O)N1c2ccccc2NC(=O)[C@@H]1C(C)C)C(=O)N[C@H](C(=O)O)c1ccccc1,-2.6%
24,Cc1c(Cl)c([N+](=O)[O-])nn1Cc1ccc(C(=O)N/N=C\c2cc(Cl)ccc2O)o1,36.1%
25,CSCCC(NC(=O)c1cc([N+](=O)[O-])cc([N+](=O)[O-])c1)c1nc2ccccc2[nH]1 (stereo not given),32.8%
26,CCOC(=O)C1=C(N)N(c2ccc(C)cc2)C2=C(C(=O)CCC2)C1c1cccs1 (stereo not given),20.7%
27,CC(/C=C/c1ccccc1)=N\NC(=O)C1CC1(C)c1ccccc1 (stereo not given),20%

row,Compound,inhibition
1,Cc1ccccc1-c1nc(NC(C)C)nc2cc(-c3ccccc3)sc12,13%
2,Cc1nn(CCOc2ccc(Br)cc2)c(C)c1[N+](=O)[O-],62.3% (active)
3,Brc1ccccc1/C=N/Nc1nc2ccccc2o1,-4.3%
4,COc1ccccc1C1CCN(C(=S)Nc2ccc(Br)cc2)CC1,31%
5,CCCc1nc2scc(-c3ccc(C)cc3)c2c(=O)n1N,-1.6%
6,O=C(NCc1ccco1)/C(=C\c1cccc([N+](=O)[O-])c1)NC(=O)c1ccco1,51.4% (active)
7,CCOC(=O)Cn1nnnc1C,-1.8%
8,Nc1c(C(=O)O)cnn1-c1ccccc1,-1.5%
9,CCCN1CCN(C(=O)Cn2ncc3ccccc32)CC1,-2.9%
10,COc1cccc(NC(=O)COC(=O)/C=C/c2ccco2)c1,3.5%
11,CCc1nc2ccc(C(=O)N(C)Cc3ccco3)cn2c1N(C)C(=O)Cc1ccccc1,-8%
12,COc1ccc(CN2[C@@H](CC(=O)O)c3cc(F)ccc3S2(=O)=O)cc1,-9.9%
13,CC1(C)OC(=O)N2CCc3ccccc3C21C (stereo not given),-4.7%
14,CSCCC(NC(=O)COc1ccccc1)C(=O)OCc1ccc(Cl)cc1 (stereo not given),24.4%
15,CC(C)C[C@H](NC(=O)NCCc1ccc(Cl)cc1)C(=O)O,-6.2%
16,CC1=CC(=C(C#N)c2nc3ccccc3s2)C=C(C)N1c1ccc(F)cc1F,59.2% (active)
17,Cc1cc(C)n2nc(CNS(=O)(=O)c3c(F)c(F)c(F)c(F)c3F)nc2n1,12.1%
18,Cc1ccc(S(=O)(=O)Nc2ccc(F)c(S(=O)(=O)N3CCOCC3)c2)cc1,-1%
19,Cc1cc(Cl)ccc1OCCCC(=O)Nc1cccc(-n2cnnn2)c1,30.3%
20,CCOC(=O)c1cnn2c(SC)ncnc12,-6.9%
21,Cc1noc(C)c1C(=O)N1CCC1(C)C(=O)NS(=O)(=O)c1ccc(C#N)cc1 (stereo not given),-9%
22,CCC1NC(=O)c2cccnc2-n2c1nc1ccc(C)cc1c2=O (stereo not given),-5.4%
23,COc1ccc(OC)c(NC(=O)c2cc(-c3cc(F)ccc3OCC3CCCO3)n[nH]2)c1 (stereo not given),22.4%
24,CCc1ccccc1OCC(=O)Nc1nnc(C2CC2)s1,-9.2%
25,Clc1ccc2c(c1)C1=C(C(c3ccncc3)O2)C(c2ccc(Br)cc2)n2ncnc2N1 (stereo not given),71.3% (active)
26,CC(C)(O)C#Cc1ncc(C(F)(F)F)cc1Cl,-1.4%
